Here are results for 22 sequences from the supplement of paper PMC6555819.

For the experiment, the system named is PXR homodimer (NR concentration 270 nM). Put plainly: PBM binding z-score (relative to random genomic background probes); higher = stronger binding; sequences stand for … in GC…GCGATTGACAGCGTAGAATGAAGG
Put shortly:
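Ligand-free nuclear receptor dimers were bound for 1 h to custom Agilent 4×180K protein-binding microarrays. Detection used antibodies against each partner (one per run). Binding z-scores rest on regression-normalized fluorescence, with random background probes as the reference.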
In turn, CCCACTGGGGCATAAGGTTACCATAAGCCAGCCC displayed a PBM binding z-score of -0.684.

GCTTACGGGTCAAACGTTATAGCATGAATAGAAT: the PBM binding z-score was -0.15.

On to TCTCGGATGACACGAAGGTCAGAGCTTTCCAGAG, for which the PBM binding z-score was 0.0323.

The sequence ATCTCTAGGTAAAATTTCAGTGAATCCCGAGGAT yielded a PBM binding z-score of -0.0342.

The sequence CATACAGGGTCAGCTAGGCGAGAGTAGGGACGGC had a PBM binding z-score of 0.199.

Regarding GAAACGAGGGCAAGTTGATAGCAGAGTTTGATGG, the PBM binding z-score stood at 1.01.

Take GCATATAGGTAATACAAGGTGAAAATCCGATTGT: the PBM binding z-score was 0.142.

CCTAGTTGGTCAGGAGGTCAGACACCGGATATGA showed a PBM binding z-score of 0.934.

The sequence CCTTACGGCTCACGAGGTTATAGCACGACGAGCG yielded a PBM binding z-score of 0.226.

Turning to CCTCGGAGGAGAACAGGAGGTCAGAGCTGCCAGA, the PBM binding z-score turned out to be 0.761.

Sequence TAGCCTTGGTCATGCGGGCCAGTATAGTGTCGGC displayed a PBM binding z-score of -1.18.

For AGAATGAGTTTACCAAAGATCAGGGAAACGCTTG, the PBM binding z-score is 0.241.

ACTCGGAGGACAAAGGTCTGAGCTACGCCAGTGA came in with a PBM binding z-score of -0.379.

The sequence TTACCAAGGGGAAAGGTCGTTGATGCACGCCTTG gave a PBM binding z-score of 0.149.

In turn, CCTACTGGGCCACGAATGGTCATTGATTCAGTGA registered a PBM binding z-score of -0.838.

Regarding CGTCAAAGTTCAACTAAGGAAACGTAAAGCACGC, the PBM binding z-score is 2.97.

Sequence TCTTGTAGATCAAGGAGGTTAAGAAAGCCTGAGT showed a PBM binding z-score of 0.408.

The sequence AATACAGGGTCACTAGGACAGAGTAGGTACGAAT came in with a PBM binding z-score of 0.566.

The sequence GTTCGGAGGACAAGGTCAGAGCTTTGTCCGTAGA yielded a PBM binding z-score of -0.41.

Sequence TGAATGAGGTTAAAGATCAGGTAACGTGGCGTCG yielded a PBM binding z-score of 0.0433.

Turning to AATACAGGGTCACTAGGCCAGATTAGGTACGAAT, the PBM binding z-score amounted to 0.427.

For GCAGACAGGTGTAACGCAGGTAACTCAGGGTGGC, the PBM binding z-score was -1.01.
